# PubChem BioAssay AID504397 (Broad Institute, 2011)
# Measured potencies and affinities stand elsewhere. Unmarked numbers belong to inactive results. No rule for the calls is given here.
# Assay: toxicity toward cultured mammalian cells – cell-based, plate reader, cherry-pick samples, cytotoxicity control, dose response (AID 504397)
# Details: plate reader viability; series mostly up to 35 µM; activity change, negative = toxicity: at the top concentration
row,SMILES,"activity change, negative = toxicity"
1,COc1cccc(/C=N/NC(=O)c2nnn(-c3nonc3N)c2C(C)C)c1OCc1ccc(F)cc1,-3.78%
2,CN(C)CCCN(C(=O)c1cc(-c2cccs2)nc2ccccc12)c1nc2ccc(F)cc2s1,-4.11%
3,CN(C)CCN(C(=O)c1ccc2ccccc2c1)c1nc2ccc(F)cc2s1,1.11%
4,COc1ccc(CN2CCN(C(c3ccc(F)cc3)c3ccc(F)cc3)CC2)c(OC)c1OC,6.9%
5,CN(C)S(=O)(=O)c1ccc(NC(=O)/C=C/c2ccccc2Cl)cc1,-5.34%
6,CCn1cc(/C=C(\NC(=O)c2ccccc2)C(=O)N2CCOCC2)c2ccccc21,-5.48%
7,O=[N+]([O-])c1ccc(-c2cnc(SC(c3ccccc3)c3ccccc3)[nH]2)cc1,-1.02%
8,CCOc1cc(S(=O)(=O)N(Cc2ccccc2)Cc2ccccc2)c(OCC)cc1-n1cnnn1,1.55%
9,Cc1ccc(/C=N/NC(=O)c2nnn(-c3nonc3N)c2C(C)C)o1,0.746%
10,CC(/C=N\NC(=O)CN1CCN(S(=O)(=O)c2ccc(C)cc2)CC1)=C\c1ccccc1,-8.35%
11,CC(C)c1c(C(=O)N/N=C/c2cccc3ccccc23)nnn1-c1nonc1N,-7.38%
12,CCn1nnnc1SCC(=O)Nc1nc(C)c(C)s1,0.695%
13,Cc1ccc(NC(=O)CCc2ccc(S(=O)(=O)NC3CCCCC3)cc2)cc1,-8.11%
14,CN1C(=O)/C(=C/c2cccc(Cl)c2)Sc2ccc(C(=O)N3CCOCC3)cc21,-6.29%
15,O=C(Nc1sc2c(c1C(=O)c1ccc(Cl)cc1)CCCC2)c1cccnc1,2.35%
16,NC(=NCCCCCCN=C(N)/N=C(\N)Nc1ccc(Cl)cc1)/N=C(\N)Nc1ccc(Cl)cc1,-4.22%

row,SMILES,"activity change, negative = toxicity"
1,O=C(C(Cc1ccccc1)N1C(=O)c2ccccc2C1=O)N1c2ccccc2CCc2ccccc21 (stereo unspecified),-2.68%
2,CCOC(=O)c1cc(-c2ccccc2)sc1NC(=O)C(C)Sc1nnnn1C (stereo unspecified),7.59%
3,Cc1ccc2nc(N(CCN(C)C)C(=O)c3ccc4ccccc4c3)sc2c1,-1.54%
4,N/C(Cc1ccc([N+](=O)[O-])cc1)=N\OC(=O)c1ccc2ccccc2c1,0.157%
5,Cc1ccc(C(=O)c2c3ccc(C(F)(F)F)cc3nn2CCC(N)=O)cc1,1.73%
6,COC(=O)C1CCCN1S(=O)(=O)c1ccc2ccccc2c1 (stereo unspecified),-12%
7,COc1ccc(-n2c(SCc3ccc([N+](=O)[O-])cc3)nnc2-c2ccc(C)cc2)cc1,4.62%
8,Cc1csc2nc(=O)c3ccccc3n12,4.49%
9,CC(C)c1c(C(=O)N/N=C/c2c[nH]c3ccccc23)nnn1-c1nonc1N,-5.13%
10,CC1(c2ccc(OCC#N)cc2)C=C(c2ccc(OCC#N)cc2)n2nc(C(F)(F)F)nc2N1 (stereo unspecified),-5.82%
11,Cc1cccc(-c2nnc(SCc3ccc(C#N)cc3)n2Cc2ccco2)c1,-1.35%
12,COc1cccc(-c2c(C(=O)N/N=C/c3sccc3C)nnn2-c2nonc2N)c1,0.939%
13,CS(=O)(=O)Nc1ccccc1C(=O)NC1CC2CCC1C2 (stereo unspecified),-0.112%
14,CCn1cc(/C=C(\NC(=O)c2ccccc2F)C(=O)N2CCCC2)c2ccccc21,-7.83%
15,CCn1cc(/C=C(\NC(=O)c2ccccc2F)C(=O)N2CCOCC2)c2ccccc21,-7.28%
